Reference: PubChem BioAssay (NCI)
About 83,000 compounds went through this panel and 20% of them were active in at least one assay; those are over-represented in the sample as a whole.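 Cells were grown in 96-well plates and exposed to the test compound at a single concentration for 48 hours; results are reported as percent growth, with values below 10 considered active.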 Values without a mark were called inactive. Activity calls are given as the source filed them.

How the values were obtained:
Assay in all cases: NCI-60 one-dose screen, 48 h (100 = growth as untreated, 0 = no growth, -100 = all killed)
Details in all cases: 10 µM unless noted
HCT-15 colon = system: HCT-15 colon
HT29 colon = system: HT29 colon
SNB-75 CNS = system: SNB-75 CNS
SNB-19 CNS = system: SNB-19 CNS
U251 CNS = system: U251 CNS
PC-3 prostate = system: PC-3 prostate
SK-MEL-5 melanoma = system: SK-MEL-5 melanoma
UACC-62 melanoma = system: UACC-62 melanoma
LOX IMVI melanoma = system: LOX IMVI melanoma
SK-MEL-28 melanoma = system: SK-MEL-28 melanoma
SK-MEL-2 melanoma = system: SK-MEL-2 melanoma
EKVX NSCLC = system: EKVX NSCLC
SN12C renal = system: SN12C renal
UO-31 renal = system: UO-31 renal
TK-10 renal = system: TK-10 renal
ACHN renal = system: ACHN renal
CAKI-1 renal = system: CAKI-1 renal
A498 renal = system: A498 renal
CCRF-CEM leukemia = system: CCRF-CEM leukemia
MOLT-4 leukemia = system: MOLT-4 leukemia

| SMILES | growth (HCT-15 colon) | growth (HT29 colon) | growth (SNB-75 CNS) | growth (SNB-19 CNS) [%] | growth (U251 CNS) | growth (PC-3 prostate) [%] | growth (SK-MEL-5 melanoma) | growth (UACC-62 melanoma) | growth (LOX IMVI melanoma) | growth (SK-MEL-28 melanoma) | growth (SK-MEL-2 melanoma) [%] | growth (EKVX NSCLC) [%] | growth (SN12C renal) [%] | growth (UO-31 renal) | growth (TK-10 renal) [%] | growth (ACHN renal) | growth (CAKI-1 renal) | growth (A498 renal) | growth (CCRF-CEM leukemia) | growth (MOLT-4 leukemia) |
| --- | --- | --- | --- | --- | --- | --- | --- | --- | --- | --- | --- | --- | --- | --- | --- | --- | --- | --- | --- | --- |
| COc1cc(Nc2cn[nH]c2-c2ccc(Cl)cc2)cc(OC)c1OC | 35.9% | 15% | -9.76% (active) | 56 | 35.3% | 56.4 | 39.1% | 23.2% | 41.6% | 46.2% | 32.4 | 62.7 | 52.5 | 32.3% | 67 | 71.1% | 59.9% | 43.3% | 24.3% | 19.7% |
| Cn1cc(-c2cc3ncnc(Nc4ccc(CC(=O)Nc5cc(C(C)(C)C)on5)cc4)c3s2)cn1 | 18.6% | 27.4% | 54% | 86.1 | 54.2% | 47 | 52.1% | 30% | 25.8% | 44% | 14 | 60.2 | 15.4 | 11% | 17.8 | 14.1% | 9.29% (active) | -18.6% (active) | 10.8% | 17.4% |
| C=C1C(=O)O[C@H]2[C@H]1CC/C(COC(=O)C(C)c1ccc(CC(C)C)cc1)=C\CC[C@@]1(C)O[C@@H]21 (stereo not given in full) | -56.1% (active) | -54.1% (active) | 56.6% | 64.1 | 1.42% (active) | 16.4 | 7.78% (active) | 6.52% (active) | -89.1% (active) | 5.16% (active) | 36.7 | 46.2 | 35.2 | -87.6% (active) | 62 | -94.6% (active) | 79.1% | 92.7% | 4.97% (active) | -3.37% (active) |
